In PubChem BioAssay:
For some assays here: Entries with a potency or affinity are not part of this list. Active and inactive are the calls of the source. Unless noted, the rule behind the calls is not given here.

Assays:
[1] = antimalarial activity against Dd2 strain (AID 2302;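 active = growth inhibition above 50% at the single 2 µM test dose, taken to imply half-maximal potency below 2 µM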;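 note: 0% = DMSO untreated growth and 100% = chloroquine plus artemisinin killed control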); settings: P. falciparum Dd2 in RBCs, LDH growth readout, 72 h; at 2 µM; active compounds read high
[2] = HepG2 cytotoxicity, primary screen, cytotoxicity control for P. falciparum antimalarial project, cell-based, ATP luminescence (AID 2303;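 active = inhibition above 50%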;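 note: 0% = DMSO wells and 100% = digitonin-killed cells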); settings: HepG2 viability, 24-48 h, at 10 µM, active compounds read high
[3] = biological target: L-lactate dehydrogenase (Plasmodium falciparum (isolate CDC / Honduras)) (UniProt Q27743); assay: PfLDH activity inhibition – cell lysate, 3D7 strain, counter-screen for P. falciparum growth inhibition project (AID 2304);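 note: 0% = vehicle and 100% = reference inhibitor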; settings: P. falciparum 3D7 crude extract, LDH APAD/NBT absorbance; at 2 µM; active compounds read high
Sequence of L-lactate dehydrogenase (Plasmodium falciparum (isolate CDC / Honduras)) (Q27743 whole entry, looked up): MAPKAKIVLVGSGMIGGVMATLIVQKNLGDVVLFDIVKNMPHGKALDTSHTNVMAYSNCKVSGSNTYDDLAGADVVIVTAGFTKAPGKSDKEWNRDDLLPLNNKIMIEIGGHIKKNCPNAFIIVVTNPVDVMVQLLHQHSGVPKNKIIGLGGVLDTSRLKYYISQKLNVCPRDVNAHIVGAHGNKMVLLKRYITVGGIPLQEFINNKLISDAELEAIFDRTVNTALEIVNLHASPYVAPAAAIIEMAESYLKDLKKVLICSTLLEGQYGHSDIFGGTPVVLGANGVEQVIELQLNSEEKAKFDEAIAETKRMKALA

[4] = inhibition of 3D7 malaria parasite growth – strain 3D7 (AID 2306);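 note: 0% = DMSO wells and 100% = chloroquine plus artemisinin control wells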; settings: P. falciparum 3D7 erythrocytic growth, LDH absorbance, 72 h; at 2 µM; active compounds read high
[5] = biological target: Calcium-dependent protein kinase 1 (Plasmodium falciparum (isolate 3D7)) (UniProt P62344); assay: PfCDPK1 kinase inhibitors, biochemical, TCAMS library (AID 1159585; cut-off not given, nearly all actives have IC50 up to about 0.98 µM;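 note: inhibitors leave more ATP so luminescence rises with inhibition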); settings: recombinant PfCDPK1, Kinase-Glo ATP depletion luminescence
Sequence of Calcium-dependent protein kinase 1 (Plasmodium falciparum (isolate 3D7)) (P62344 whole entry, looked up): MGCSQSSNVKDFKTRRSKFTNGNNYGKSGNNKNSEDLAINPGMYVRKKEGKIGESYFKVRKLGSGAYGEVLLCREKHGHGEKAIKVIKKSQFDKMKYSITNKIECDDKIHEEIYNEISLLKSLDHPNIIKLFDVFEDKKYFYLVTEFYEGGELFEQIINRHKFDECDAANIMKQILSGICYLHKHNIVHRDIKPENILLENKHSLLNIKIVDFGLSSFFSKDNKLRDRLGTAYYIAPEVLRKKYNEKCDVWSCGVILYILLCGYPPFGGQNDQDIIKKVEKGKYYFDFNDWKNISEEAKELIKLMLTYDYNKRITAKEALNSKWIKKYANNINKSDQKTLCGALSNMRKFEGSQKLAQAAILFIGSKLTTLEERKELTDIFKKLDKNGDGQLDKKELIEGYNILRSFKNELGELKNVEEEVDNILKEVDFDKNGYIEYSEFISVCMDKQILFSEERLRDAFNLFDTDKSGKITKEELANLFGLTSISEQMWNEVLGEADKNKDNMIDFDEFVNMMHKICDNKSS

[6] = biological target: Plasmodium falciparum protein kinase 6 (PK6, PF3D7_1337100) (UniProt Q8IDW1); assay: PfPK6 kinase inhibitors, biochemical, TCAMS library (AID 1159586); settings: recombinant PfPK6, Kinase-Glo ATP depletion luminescence
Sequence of Plasmodium falciparum protein kinase 6 (PK6, PF3D7_1337100) (Q8IDW1 1-305): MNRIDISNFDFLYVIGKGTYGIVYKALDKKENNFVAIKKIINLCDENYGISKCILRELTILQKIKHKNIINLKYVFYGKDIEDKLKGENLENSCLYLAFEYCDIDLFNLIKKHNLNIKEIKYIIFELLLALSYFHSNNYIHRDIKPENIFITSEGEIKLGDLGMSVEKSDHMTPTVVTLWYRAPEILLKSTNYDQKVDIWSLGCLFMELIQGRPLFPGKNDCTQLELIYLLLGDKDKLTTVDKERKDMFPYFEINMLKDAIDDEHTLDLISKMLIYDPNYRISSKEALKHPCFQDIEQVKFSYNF

[7] = biological target: Protein kinase 7 (PK7), Plasmodium falciparum 3D7 (PF3D7_0213400) (UniProt Q7YTF7); assay: inhibition of Plasmodium PK7 catalytic activity – biochemical, TCAMS antimalarial set, Kinase-Glo luminescence (AID 1159587); settings: recombinant PfPK7, Kinase-Glo ATP depletion luminescence
Sequence of Protein kinase 7 (PK7), Plasmodium falciparum 3D7 (PF3D7_0213400) (Q7YTF7 1-343): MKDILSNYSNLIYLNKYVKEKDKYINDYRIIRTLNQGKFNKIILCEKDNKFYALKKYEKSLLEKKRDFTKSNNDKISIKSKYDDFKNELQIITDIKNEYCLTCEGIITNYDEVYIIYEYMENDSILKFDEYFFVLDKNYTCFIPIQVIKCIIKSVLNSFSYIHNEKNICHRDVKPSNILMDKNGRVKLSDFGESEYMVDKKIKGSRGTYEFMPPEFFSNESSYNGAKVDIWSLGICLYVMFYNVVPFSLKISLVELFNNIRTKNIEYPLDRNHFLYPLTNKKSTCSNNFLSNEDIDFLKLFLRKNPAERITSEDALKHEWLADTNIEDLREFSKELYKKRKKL

[8] = biological target: Calcium-dependent protein kinase 4 (Plasmodium falciparum (isolate 3D7)) (UniProt Q8IBS5); assay: PfCDPK4 kinase inhibitors, biochemical, TCAMS library (AID 1159588; cut-off not given, nearly all actives have IC50 up to about 0.91 µM); settings: recombinant PfCDPK4, Kinase-Glo ATP depletion luminescence
Sequence of Calcium-dependent protein kinase 4 (Plasmodium falciparum (isolate 3D7)) (Q8IBS5 whole entry, looked up): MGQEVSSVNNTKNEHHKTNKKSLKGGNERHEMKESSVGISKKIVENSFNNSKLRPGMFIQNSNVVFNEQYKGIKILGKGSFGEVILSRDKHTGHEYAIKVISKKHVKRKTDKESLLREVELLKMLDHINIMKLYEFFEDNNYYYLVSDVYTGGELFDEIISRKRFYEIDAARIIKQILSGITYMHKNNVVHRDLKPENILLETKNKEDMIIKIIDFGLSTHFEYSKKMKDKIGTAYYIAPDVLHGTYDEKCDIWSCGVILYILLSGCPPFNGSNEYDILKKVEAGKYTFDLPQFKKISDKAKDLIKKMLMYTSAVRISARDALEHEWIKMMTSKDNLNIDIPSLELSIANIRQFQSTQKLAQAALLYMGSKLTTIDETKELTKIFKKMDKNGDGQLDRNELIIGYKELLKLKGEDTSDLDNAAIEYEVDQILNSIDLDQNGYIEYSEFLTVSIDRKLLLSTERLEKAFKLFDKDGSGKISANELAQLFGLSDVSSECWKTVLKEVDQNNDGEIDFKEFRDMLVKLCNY

CCCCc1ccc(NC(=O)Nc2ccc3c(c2)CCNCC3)cc1
inactive: growth inhibition [1] 43% | inhibition [2] 16% | inhibition [3] 0% | outcome [5] | outcome [6] | outcome [7] | outcome [8]
active: growth inhibition [4] 95%

O=C(N[C@@H](CC1CCCCC1)C(=O)NCc1cccc(C(F)(F)F)c1)c1ccc(O)c(-c2ccc(Cl)c(Cl)c2)c1
active: growth inhibition [1] 100% | growth inhibition [4] 98%
inactive: inhibition [2] -5% | inhibition [3] 5% | outcome [5] | outcome [6] | outcome [7] | outcome [8]

CCCCCN1CCC(NS(=O)(=O)c2cccc(C(=O)Nc3ccc(C(F)(F)F)cc3)c2)C1 (stereo not given)
inactive: growth inhibition [1] 5% | inhibition [2] 45% | inhibition [3] -3% | outcome [5] | outcome [6] | outcome [7] | outcome [8]
active: growth inhibition [4] 95%

CCOc1c(OC)ccc2c1CCN(CCN1CCC(NC(=O)c3ccc(-c4cccc(C(F)(F)F)c4C(F)(F)F)cc3)CC1)C2
inactive: inhibition [2] 30% | inhibition [3] -7% | outcome [5] | outcome [6] | outcome [7] | outcome [8]
active: growth inhibition [1] 57% | growth inhibition [4] 102%

COc1cc2c(cc1OC)CC(NCc1ccc(-c3ccc4nc[nH]c4c3)cc1)C2
inactive: inhibition [2] 40% | inhibition [3] 0% | outcome [5] | outcome [6] | outcome [7] | outcome [8]
active: growth inhibition [1] 92% | growth inhibition [4] 97%

CC[C@H](NC(=O)c1c(N)c(-c2sccc2Cl)nc2ccccc12)c1ccccc1
active: growth inhibition [1] 92% | growth inhibition [4] 99%
inactive: inhibition [2] 0% | inhibition [3] -4% | outcome [5] | outcome [6] | outcome [7] | outcome [8]

CCC(CC)(Cc1ccccc1)NC(=O)[C@H](Cc1ccc(OC)c(OC)c1)Nc1ccc(C#N)c2ccccc12
inactive: inhibition [2] 16% | inhibition [3] 0% | outcome [5] | outcome [6] | outcome [7] | outcome [8]
active: growth inhibition [1] 69% | growth inhibition [4] 90%

Cc1cc(F)ccc1Nc1nc(N(C)c2ccccc2)c2cccc(O)c2n1
inactive: inhibition [2] 38% | inhibition [3] 2% | outcome [5] | outcome [6] | outcome [7] | outcome [8]
active: growth inhibition [1] 81% | growth inhibition [4] 92%

O=C(Nc1ccc(Br)cc1)N(CCN1CCOCC1)CC(O)COCc1ccc(Cl)c(Cl)c1 (stereo not given)
inactive: inhibition [2] 16% | inhibition [3] -5% | outcome [5] | outcome [6] | outcome [7] | outcome [8]
active: growth inhibition [1] 52% | growth inhibition [4] 94%

CN(C)CCC=C1c2ccccc2Sc2c(O)cc(Cl)cc21
inactive: inhibition [2] 8% | inhibition [3] -9% | outcome [5] | outcome [6] | outcome [7] | outcome [8]
active: growth inhibition [1] 80% | growth inhibition [4] 100%

CC(=O)c1ccc(-c2ccccc2)s1
inactive: growth inhibition [1] 2% | inhibition [2] -2% | inhibition [3] 8% | outcome [5] | outcome [6] | outcome [7] | outcome [8]
active: growth inhibition [4] 92%

Cn1cncc1C(=O)Nc1cccc(-c2ccc(-c3nc4ccc(F)cc4[nH]3)s2)c1
active: growth inhibition [4] 99%
inactive: growth inhibition [1] 27% | inhibition [2] -9% | inhibition [3] 1% | outcome [5] | outcome [6] | outcome [7] | outcome [8]

O=C(C=Cc1ccc(Cl)c(Cl)c1)NCCCCCN1CCC(CCNC(=O)/C=C/c2ccccc2)CC1
active: growth inhibition [4] 97%
inactive: growth inhibition [1] 1% | inhibition [2] 25% | inhibition [3] -7% | outcome [5] | outcome [6] | outcome [7] | outcome [8]

O=S(=O)(c1csc2ccccc12)N(CCC(O)(C(F)(F)F)C(F)(F)F)Cc1cccc(O)c1
active: growth inhibition [1] 100% | growth inhibition [4] 101%
inactive: inhibition [2] -11% | inhibition [3] 7% | outcome [5] | outcome [6] | outcome [7] | outcome [8]

O=C(NCCc1ccccc1)[C@H](Cc1ccccc1)Nc1ccnc(NCC2CCCCC2)n1
inactive: inhibition [2] 11% | inhibition [3] 2% | outcome [5] | outcome [6] | outcome [7] | outcome [8]
active: growth inhibition [1] 53% | growth inhibition [4] 86%

CS(=O)(=O)c1ccc(-c2cnc(N)c(-c3cccc(O)c3)c2)cc1
active: growth inhibition [1] 97% | growth inhibition [4] 98%
inactive: inhibition [2] 48% | inhibition [3] -3% | outcome [5] | outcome [6] | outcome [7] | outcome [8]

COCc1ccc(CN2CCC(C(=O)Nc3ccc(-c4nc5ccccc5[nH]4)cc3)CC2)o1
active: growth inhibition [4] 97%
inactive: growth inhibition [1] 13% | inhibition [2] 13% | inhibition [3] -5% | outcome [5] | outcome [6] | outcome [7] | outcome [8]

COc1ccc(-c2cccc(NC(=O)c3ccc(C#N)cc3)c2)cc1CN1CCN(C)CC1
active: growth inhibition [4] 93%
inactive: growth inhibition [1] 2% | inhibition [2] 24% | inhibition [3] -3% | outcome [5] | outcome [6] | outcome [7] | outcome [8]

CCOc1ccc(OCC(=O)Nc2nc(-c3ccc(OC)cc3)c(C)s2)cc1
inactive: inhibition [2] -7% | inhibition [3] -8% | outcome [5] | outcome [6] | outcome [7] | outcome [8]
active: growth inhibition [1] 98% | growth inhibition [4] 99%

COc1cc2c(cc1OC)CN(CCc1ccc(NC(=O)c3cc4cc(OC(F)(F)F)ccc4[nH]3)cc1)CC2
inactive: growth inhibition [1] 20% | inhibition [2] 36% | inhibition [3] -3% | outcome [5] | outcome [6] | outcome [7] | outcome [8]
active: growth inhibition [4] 99%

Cn1cc(Br)c(-c2cccc(Nc3ccnc4cc(-c5nccs5)ccc34)c2)n1
active: growth inhibition [4] 91%
inactive: growth inhibition [1] 32% | inhibition [2] 37% | inhibition [3] -1% | outcome [5] | outcome [6] | outcome [7] | outcome [8]

O=C(O)C[C@H](NC(=O)c1cc(-c2ccc3c(c2)OCO3)no1)C(=O)O (tested in a mixture with another compound)
inactive: growth inhibition [1] -3% | inhibition [2] -4% | inhibition [3] -2% | outcome [5] | outcome [6] | outcome [7] | outcome [8]
active: growth inhibition [4] 98%

CN(C)c1ccc(N=C2N=C(Nc3ccc(N(C)C)cc3)c3ccccc32)cc1
inactive: growth inhibition [1] 20% | inhibition [2] 23% | inhibition [3] -5% | outcome [5] | outcome [6] | outcome [7] | outcome [8]
active: growth inhibition [4] 93%

COc1cc(OC)c(NC(=O)Nc2ccnc3ccccc23)cc1Cl
active: growth inhibition [4] 97%
inactive: growth inhibition [1] 9% | inhibition [2] 19% | inhibition [3] -2% | outcome [5] | outcome [6] | outcome [7] | outcome [8]

COc1ccc(CCNCCCCCCNCCc2cccc([N+](=O)[O-])c2)cc1OC
inactive: growth inhibition [1] -3% | inhibition [2] 13% | inhibition [3] -6% | outcome [5] | outcome [6] | outcome [7] | outcome [8]
active: growth inhibition [4] 93%

CCOC(=O)C(=O)N1c2ccc(OCC)cc2-c2c(ssc2=S)C1(C)C
inactive: inhibition [2] 5% | inhibition [3] -4% | outcome [5] | outcome [6] | outcome [7] | outcome [8]
active: growth inhibition [1] 100% | growth inhibition [4] 99%

Fc1ccc2nc(-c3cccc(-c4ccc(CN5CCN(c6ccncc6)CC5)cc4)c3)[nH]c2c1
active: growth inhibition [1] 67% | growth inhibition [4] 100%
inactive: inhibition [2] 39% | inhibition [3] 0% | outcome [5] | outcome [6] | outcome [7] | outcome [8]

CS(=O)(=O)CCNCc1ccc(-c2ccc3c(Nc4ccc(F)cc4Cl)ccnc3c2)o1
active: growth inhibition [1] 98% | growth inhibition [4] 100%
inactive: inhibition [2] 29% | inhibition [3] 0% | outcome [5] | outcome [6] | outcome [7] | outcome [8]

COc1ccc(C2CCN(CCCNC(=O)c3ccc(NC(=O)c4ccc(Cl)cc4)cc3)CC2)c(OC)c1
inactive: inhibition [2] 26% | inhibition [3] 3% | outcome [5] | outcome [6] | outcome [7] | outcome [8]
active: growth inhibition [1] 58% | growth inhibition [4] 99%

CC(C)C[C@H](Nc1ccnc(NCC2CCCCC2)n1)C(=O)NCCOc1ccccc1
active: growth inhibition [1] 73% | growth inhibition [4] 89%
inactive: inhibition [2] 37% | inhibition [3] 3% | outcome [5] | outcome [6] | outcome [7] | outcome [8]

O=C(C=Cc1ccc(Cl)c(Cl)c1)NCCCCCN1CCC(CCCNC(=O)/C=C/c2ccccc2)CC1
active: inhibition [2] 50% | growth inhibition [4] 96%
inactive: growth inhibition [1] 33% | inhibition [3] -9% | outcome [5] | outcome [6] | outcome [7] | outcome [8]

COC(=O)c1ccc(C(=O)NCCCCN2CCC(c3ccc4c(c3OC)CCCC4)CC2)cc1-c1ccc(C(F)(F)F)cc1
inactive: growth inhibition [1] 19% | inhibition [2] 24% | inhibition [3] 2% | outcome [5] | outcome [6] | outcome [7] | outcome [8]
active: growth inhibition [4] 93%

CCCCC(=O)Nc1nonc1-c1ccc(OCC)c(OCC)c1
inactive: inhibition [2] 9% | inhibition [3] -1% | outcome [5] | outcome [6] | outcome [7] | outcome [8]
active: growth inhibition [1] 95% | growth inhibition [4] 101%

OCCNc1nc(Nc2ccccc2)nc2ccccc12
active: growth inhibition [1] 61% | growth inhibition [4] 93%
inactive: inhibition [2] 5% | inhibition [3] 5% | outcome [5] | outcome [6] | outcome [7] | outcome [8]

O=C(Nc1ccccc1Br)N[C@@H]1CCN(c2ccnc3ccccc23)C1
active: growth inhibition [1] 90% | growth inhibition [4] 91%
inactive: inhibition [2] 25% | inhibition [3] 2% | outcome [5] | outcome [6] | outcome [7] | outcome [8]

Cc1cc(-c2ccc3occ(CCN)c3c2)cnc1N
active: growth inhibition [1] 56% | growth inhibition [4] 92%
inactive: inhibition [2] -5% | inhibition [3] -2% | outcome [5] | outcome [6] | outcome [7] | outcome [8]

Fc1ccc2nc(-c3ccc(-c4ccc(CNCCc5ccncc5)cc4)cc3)[nH]c2c1
active: growth inhibition [1] 97% | growth inhibition [4] 100%
inactive: inhibition [2] 23% | inhibition [3] 0% | outcome [5] | outcome [6] | outcome [7] | outcome [8]

Nc1ccc2c(N)c3ccccc3nc2c1
active: growth inhibition [1] 74% | growth inhibition [4] 93%
inactive: inhibition [2] 20% | inhibition [3] -2% | outcome [5] | outcome [6] | outcome [7] | outcome [8]

COc1cc2nc(N3CCN(C(=O)c4ccc(N(C(=O)OC(C)(C)C)C(=O)OC(C)(C)C)cc4)CC3)nc(N)c2cc1OC
inactive: growth inhibition [1] 19% | inhibition [2] 12% | inhibition [3] 1% | outcome [5] | outcome [6] | outcome [7] | outcome [8]
active: growth inhibition [4] 96%

CCCCCN1CCCC1CNS(=O)(=O)c1cccc(C(=O)Nc2cccc(C#N)c2)c1 (stereo not given)
inactive: growth inhibition [1] 7% | inhibition [2] 19% | inhibition [3] -1% | outcome [5] | outcome [6] | outcome [7] | outcome [8]
active: growth inhibition [4] 90%
